# Source: PubChem BioAssay AID1159580 (chemical genetic matrix, 2015)
# About 2,000 (36%) of roughly 5,500 compounds were called active. About 18% were inconclusive and are not listed. This is one part of the list. Values without a mark were called inactive. No stated cut-off is given here; in the data, active means normalized growth mostly below about 0.91 (no sharp cut-off); inconclusive means no clear call, values can overlap the other calls; inactive means mostly above about 0.92.
# Experiment: chemical genetic growth profiling, strain panel (AID 1159580);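 further: tested at 20 µM; growth read once vehicle control cultures reached saturation at 30 °C; 1 = growth at the plate median or of vehicle wells; lower values mean less growth of the strain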
# Conditions: S. cerevisiae deletion strains, growth OD
# [1] = locus YAR019C, strain CDC15, hits give low values
# [2] = locus YBL105C, strain PKC1, hits give low values
# [3] = locus YBR135W, strain CKS1, hits give low values
# [4] = locus YBR136W, strain MEC1, hits give low values
# [5] = locus YBR160W, strain CDC28, hits give low values
# [6] = locus YDL017W, strain CDC7, hits give low values
# [7] = locus YDL028C, strain MPS1, hits give low values
# [8] = locus YDL101C, strain DUN1, hits give low values
# [9] = locus YDL108W, strain KIN28, hits give low values
# [10] = locus YDL132W, strain cdc53, hits give low values
# [11] = locus YDL214C, strain PRR2, hits give low values
# [12] = locus YDR052C, strain DBF4, hits give low values
# [13] = locus YDR054C, strain cdc34, hits give low values
# [14] = locus YDR226W, strain ADK1, hits give low values
# [15] = locus YDR477W, strain SNF1, hits give low values
# [16] = locus YER123W, strain YCK3, hits give low values
# [17] = locus YER133W, strain GLC7, hits give low values
# [18] = locus YFL009W, strain cdc4, hits give low values
# [19] = locus YFL029C, strain CAK1, hits give low values
# [20] = locus YFR003C, strain YPI1, hits give low values
# [21] = locus YFR019W, strain FAB1, hits give low values
# [22] = locus YFR028C, strain CDC14, hits give low values
# [23] = locus YGR040W, strain KSS1, hits give low values
# [24] = locus YGR052W, strain FMP48, hits give low values
# [25] = locus YGR092W, strain DBF2, hits give low values
# [26] = locus YHR030C, strain SLT2, hits give low values
# [27] = locus YHR079C, strain IRE1, hits give low values
# [28] = locus YHR082C, strain KSP1, hits give low values
# [29] = locus YHR205W, strain SCH9, hits give low values
# [30] = locus YIL147C, strain SLN1, hits give low values
# [31] = locus YJL095W, strain BCK1, hits give low values
# [32] = locus YJL128C, strain PBS2, hits give low values
# [33] = locus YJL157C, strain FAR1, hits give low values
# [34] = locus YJR016C, strain ILV3, hits give low values
# [35] = locus YJR066W, strain TOR1 (second series), hits give low values
# [36] = locus YJR066W, strain TOR1, hits give low values
# [37] = locus YKL048C, strain ELM1, hits give low values
# [38] = locus YKL067W, strain YNK1, hits give low values
# [39] = locus YKL101W, strain HSL1, hits give low values
# [40] = locus YKL193C, strain SDS22, hits give low values
# [41] = locus YKL203C, strain TOR2, hits give low values
# [42] = locus YLR113W, strain HOG1, hits give low values
# [43] = locus YLR133W, strain CKI1, hits give low values
# [44] = locus YLR403W, strain SFP1, hits give low values
# [45] = locus YML070W, strain DAK1, hits give low values
# [46] = locus YMR001C, strain CDC5, hits give low values
# [47] = locus YMR205C, strain PFK2 (second series), hits give low values
# [48] = locus YMR277W, strain FCP1, hits give low values
# [49] = locus YNL006W, strain LST8, hits give low values
# [50] = locus YNL020C, strain ARK1, hits give low values
# [51] = locus YNL161W, strain CBK1, hits give low values
# [52] = locus YNL183C, strain NPR1, hits give low values
# [53] = locus YNL207W, strain RIO2, hits give low values
# [54] = locus YNL222W, strain SSU72, hits give low values
# [55] = locus YNL307C, strain MCK1 (second series), hits give low values
# [56] = locus YOL078W, strain AVO1, hits give low values
# [57] = locus YOL136C, strain PFK27, hits give low values
# [58] = locus YOR061W, strain CKA2, hits give low values
# [59] = locus YOR119C, strain RIO1, hits give low values
# [60] = locus YOR231W, strain MKK1, hits give low values
# [61] = locus YOR329C, strain SCD5, hits give low values
# [62] = locus YPL031C, strain PHO85, hits give low values
# [63] = locus YPL153C, strain RAD53, hits give low values
# [64] = locus YPL204W, strain HRR25, hits give low values
# [65] = locus YPL209C, strain IPL1, hits give low values
# [66] = locus YPL256C, strain CLN2, hits give low values
# [67] = locus YPR025C, strain CCL1, hits give low values
# [68] = locus YPR106W, strain ISR1, hits give low values
# [69] = locus YPR111W, strain DBF20, hits give low values
# [70] = strain NNK1, hits give low values
# [71] = strain TSCII, hits give low values
structure (smiles),measurement,setting,value
O=S(=O)(Nc1cccc(CCc2ccccn2)c1)c1cc(Cl)c(Cl)cc1Cl,normalized growth,[1],0.982
same,normalized growth,[2],0.977
same,normalized growth,[3],0.985
same,normalized growth,[4],0.983
same,normalized growth,[5],0.966
same,normalized growth,[6],0.981
same,normalized growth,[7],0.987
same,normalized growth,[8],0.973
same,normalized growth,[9],0.983
same,normalized growth,[10],0.976
same,normalized growth,[11],0.967
same,normalized growth,[12],0.977
same,normalized growth,[13],0.979
same,normalized growth,[14],0.986
same,normalized growth,[15],0.988
same,normalized growth,[16],0.995
same,normalized growth,[17],1
same,normalized growth,[18],0.989
same,normalized growth,[19],0.976
same,normalized growth,[20],0.981
same,normalized growth,[21],0.987
same,normalized growth,[22],0.973
same,normalized growth,[23],0.98
same,normalized growth,[24],1.08
same,normalized growth,[25],1
same,normalized growth,[26],1.15
same,normalized growth,[27],1.01
same,normalized growth,[28],1.08
same,normalized growth,[29],0.963
same,normalized growth,[30],0.985
same,normalized growth,[31],1.02
same,normalized growth,[32],0.942
same,normalized growth,[33],0.98
same,normalized growth,[34],0.981
same,normalized growth,[35],0.963
same,normalized growth,[36],1.08
same,normalized growth,[37],0.97
same,normalized growth,[38],0.979
same,normalized growth,[39],0.959
same,normalized growth,[40],0.984
same,normalized growth,[41],1.05
same,normalized growth,[42],0.883
same,normalized growth,[43],0.965
same,normalized growth,[44],0.983
same,normalized growth,[45],0.95
same,normalized growth,[46],0.987
same,normalized growth,[47],0.971
same,normalized growth,[48],0.991
same,normalized growth,[49],0.992
same,normalized growth,[50],0.969
same,normalized growth,[51],0.978
same,normalized growth,[52],1.04
same,normalized growth,[53],0.985
same,normalized growth,[54],0.976
same,normalized growth,[55],0.961
same,normalized growth,[56],0.974
same,normalized growth,[57],0.952
same,normalized growth,[58],0.978
same,normalized growth,[59],1.06
same,normalized growth,[60],0.951
same,normalized growth,[61],0.983
same,normalized growth,[62],0.992
same,normalized growth,[63],0.965
same,normalized growth,[64],0.991
same,normalized growth,[65],0.976
same,normalized growth,[66],0.945
same,normalized growth,[67],0.984
same,normalized growth,[68],0.965
same,normalized growth,[69],0.955
same,normalized growth,[70],0.992
same,normalized growth,[71],0.978
O=S(=O)(Nc1cccc2cccnc12)c1cc(Cl)c(Cl)cc1Cl,normalized growth,"locus YAL013W, strain DEP1, hits give low values",0.773 (active)
same,normalized growth,"locus YBR229C, strain ROT2, hits give low values",0.672 (active)
same,normalized growth,"locus YCL061C, strain MRC1, hits give low values",0.804 (active)
same,normalized growth,[8],1.02
same,normalized growth,"locus YDR150W, strain NUM1, hits give low values",1.04
same,normalized growth,"locus YEL061C, strain CIN8, hits give low values",0.644 (active)
same,normalized growth,"locus YGR078C, strain PAC10, hits give low values",0.855 (active)
same,normalized growth,[26],0.635 (active)
same,normalized growth,"locus YHR087W, strain rtc3, hits give low values",0.517 (active)
same,normalized growth,"locus YJR043C, strain POL32, hits give low values",0.947
same,normalized growth,"locus YJR075W, strain HOC1, hits give low values",0.819 (active)
same,normalized growth,"locus YKL190W, strain CNB1, hits give low values",0.652 (active)
same,normalized growth,"locus YLR039C, strain RIC1, hits give low values",0.627 (active)
same,normalized growth,"locus YLR058C, strain SHM2 (second series), hits give low values",0.951
same,normalized growth,"locus YLR085C, strain ARP6, hits give low values",0.583 (active)
same,normalized growth,"locus YLR262C, strain YPT6, hits give low values",0.716 (active)
same,normalized growth,"locus YML094W, strain GIM5, hits give low values",0.761 (active)
same,normalized growth,"locus YMR219W, strain ESC1, hits give low values",0.863 (active)
same,normalized growth,"locus YMR263W, strain SAP30, hits give low values",0.853 (active)
same,normalized growth,"locus YNL153C, strain GIM3, hits give low values",0.845 (active)
same,normalized growth,"locus YNL298W, strain CLA4 (second series), hits give low values",0.724 (active)
same,normalized growth,"locus YNL322C, strain KRE1, hits give low values",0.967
same,normalized growth,"locus YNR030W, strain Alg12, hits give low values",0.773 (active)
same,normalized growth,"locus YOL006C, strain TOP1, hits give low values",0.169 (active)
same,normalized growth,"locus YPL055C, strain LGE1, hits give low values",0.635 (active)
same,normalized growth,"locus YPL241C, strain CIN2, hits give low values",0.635 (active)
same,normalized growth,"locus YPR135W, strain CTF4, hits give low values",0.807
O=S(=O)(Nc1cccc2nsnc12)c1cc(Cl)sc1Cl,normalized growth,[1],0.948
same,normalized growth,[2],0.961
same,normalized growth,[3],0.957
same,normalized growth,[4],0.96
same,normalized growth,[5],0.962
same,normalized growth,[6],0.961
same,normalized growth,[7],0.961
same,normalized growth,[8],0.962
same,normalized growth,[9],0.961
same,normalized growth,[10],0.969
same,normalized growth,[11],0.956
same,normalized growth,[12],0.955
same,normalized growth,[13],0.95
same,normalized growth,[14],0.947
same,normalized growth,[15],0.983
same,normalized growth,[16],0.944
same,normalized growth,[17],0.938
same,normalized growth,[18],0.947
same,normalized growth,[19],0.952
same,normalized growth,[20],0.958
same,normalized growth,[21],0.938
same,normalized growth,[22],0.96
same,normalized growth,[23],0.971
same,normalized growth,[24],1.08
same,normalized growth,[25],0.87
same,normalized growth,[26],0.871
same,normalized growth,[27],0.905
same,normalized growth,[28],0.981
same,normalized growth,[29],0.933
same,normalized growth,[30],0.953
same,normalized growth,[31],0.904
same,normalized growth,[32],0.953
same,normalized growth,[33],0.967
same,normalized growth,[34],0.951
same,normalized growth,[35],0.95
same,normalized growth,[36],0.953
same,normalized growth,[37],0.916
same,normalized growth,[38],0.954
same,normalized growth,[39],0.955
same,normalized growth,[40],0.961
same,normalized growth,[41],1.02
same,normalized growth,[42],0.887
same,normalized growth,[43],0.96
same,normalized growth,[44],0.942
same,normalized growth,[45],0.947
same,normalized growth,[46],0.959
same,normalized growth,[47],0.962
same,normalized growth,[48],0.96
same,normalized growth,[49],0.959
same,normalized growth,[50],0.953
same,normalized growth,[51],0.962
same,normalized growth,[52],0.979
same,normalized growth,[53],0.957
same,normalized growth,[54],0.958
same,normalized growth,[55],0.933
same,normalized growth,[56],0.957
same,normalized growth,[57],0.94
same,normalized growth,[58],0.943
same,normalized growth,[59],1.09
same,normalized growth,[60],0.954
same,normalized growth,[61],0.961
same,normalized growth,[62],0.982
same,normalized growth,[63],0.994
same,normalized growth,[64],0.999
same,normalized growth,[65],0.96
same,normalized growth,[66],0.884
same,normalized growth,[67],0.956
same,normalized growth,[68],0.964
same,normalized growth,[69],0.947
same,normalized growth,[70],0.969
same,normalized growth,[71],0.953
